# According to the supplement of paper PMC8975748:
# Counter-ions that a name gives are not always drawn. ± gives the standard deviation of the averaged measurements.
# How the values were obtained:
# [1] = system: Saccharomyces cerevisiae BY4741 SeMeCo community; assay: mean cell size (pixel area) (pixels); higher = larger cells; conditions: 10 µM; 24 h; SM minimal medium
# How it was run: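 Mean cell pixel area per well was determined by automated confocal microscopy with Harmony analysis of paraformaldehyde-fixed cells. The cells, a Saccharomyces cerevisiae BY4741 community of four plasmids that each complement one auxotrophy and carry a fluorescent marker, were incubated for 24 h with drug at a final 10 µM in SM medium in 384-well plates. Numbers are averaged over 3 replicates. Same SeMeCo high-content imaging drug screen: Selleck FDA-approved drugs at 10 µM, 24 h in SM medium, 384-well plates, 3 replicates.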
# [2] = system: Saccharomyces cerevisiae BY4741 SeMeCo community; assay: z-score of prototroph abundance vs DMSO median; higher = larger share of this subpopulation than in DMSO controls; conditions: 10 µM; 24 h; SM minimal medium; subpopulation (auxotrophy): Prototroph
# How it was run: (§1)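 A community of Saccharomyces cerevisiae BY4741 was built from four plasmids that each restored one auxotrophy and encoded a distinct fluorescent protein. Pre-grown overnight to OD600 1.0 and diluted to 0.3, it was dispensed at 70 µl into 384-well plates acoustically predosed with library drugs for a final 10 µM, and grown 24 h in minimal SM medium. Cells were then paraformaldehyde-fixed and imaged by automated confocal microscopy. Thresholds and autofluorescence correction came from single-auxotroph fluorescent strains, and each subpopulation's abundance was scored as a z-score relative to the vehicle-well median.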
# [3] = system: Saccharomyces cerevisiae BY4741 SeMeCo community; assay: z-score of subpopulation abundance vs DMSO median, subpopulation auxotrophic for L; higher = larger share of this subpopulation than in DMSO controls; conditions: 10 µM; 24 h; SM minimal medium; subpopulation (auxotrophy): L
# How it was run: as §1
# [4] = system: Saccharomyces cerevisiae BY4741 SeMeCo community; assay: z-score of subpopulation abundance vs DMSO median, subpopulation auxotrophic for U; higher = larger share of this subpopulation than in DMSO controls; conditions: 10 µM; 24 h; SM minimal medium; subpopulation (auxotrophy): U
# How it was run: as §1
# [5] = system: Saccharomyces cerevisiae BY4741 SeMeCo community; assay: z-score of subpopulation abundance vs DMSO median, subpopulation auxotrophic for LU; higher = larger share of this subpopulation than in DMSO controls; conditions: 10 µM; 24 h; SM minimal medium; subpopulation (auxotrophy): LU
# How it was run: as §1
# [6] = system: Saccharomyces cerevisiae BY4741 SeMeCo community; assay: z-score of subpopulation abundance vs DMSO median, subpopulation auxotrophic for LM; higher = larger share of this subpopulation than in DMSO controls; conditions: 10 µM; 24 h; SM minimal medium; subpopulation (auxotrophy): LM
# How it was run: as §1
# [7] = system: Saccharomyces cerevisiae BY4741 SeMeCo community; assay: z-score of subpopulation abundance vs DMSO median, subpopulation auxotrophic for HM; higher = larger share of this subpopulation than in DMSO controls; conditions: 10 µM; 24 h; SM minimal medium; subpopulation (auxotrophy): HM
# How it was run: as §1
# [8] = system: Saccharomyces cerevisiae BY4741 SeMeCo community; assay: z-score of subpopulation abundance vs DMSO median, subpopulation auxotrophic for HU; higher = larger share of this subpopulation than in DMSO controls; conditions: 10 µM; 24 h; SM minimal medium; subpopulation (auxotrophy): HU
# How it was run: as §1
# [9] = system: Saccharomyces cerevisiae BY4741 SeMeCo community; assay: z-score of subpopulation abundance vs DMSO median, subpopulation auxotrophic for UM; higher = larger share of this subpopulation than in DMSO controls; conditions: 10 µM; 24 h; SM minimal medium; subpopulation (auxotrophy): UM
# How it was run: as §1
# [10] = system: Saccharomyces cerevisiae BY4741 SeMeCo community; assay: z-score of subpopulation abundance vs DMSO median, subpopulation auxotrophic for HL; higher = larger share of this subpopulation than in DMSO controls; conditions: 10 µM; 24 h; SM minimal medium; subpopulation (auxotrophy): HL
# How it was run: as §1
# [11] = system: Saccharomyces cerevisiae BY4741 SeMeCo community; assay: z-score of subpopulation abundance vs DMSO median, subpopulation auxotrophic for HLU; higher = larger share of this subpopulation than in DMSO controls; conditions: 10 µM; 24 h; SM minimal medium; subpopulation (auxotrophy): HLU
# How it was run: as §1
# [12] = system: Saccharomyces cerevisiae BY4741 SeMeCo community; assay: z-score of subpopulation abundance vs DMSO median, subpopulation auxotrophic for HLM; higher = larger share of this subpopulation than in DMSO controls; conditions: 10 µM; 24 h; SM minimal medium; subpopulation (auxotrophy): HLM
# How it was run: as §1
# [13] = system: Saccharomyces cerevisiae BY4741 SeMeCo community; assay: z-score of subpopulation abundance vs DMSO median, subpopulation auxotrophic for HUM; higher = larger share of this subpopulation than in DMSO controls; conditions: 10 µM; 24 h; SM minimal medium; subpopulation (auxotrophy): HUM
# How it was run: as §1
# [14] = system: Saccharomyces cerevisiae BY4741 SeMeCo community; assay: z-score of subpopulation abundance vs DMSO median, subpopulation auxotrophic for LUM; higher = larger share of this subpopulation than in DMSO controls; conditions: 10 µM; 24 h; SM minimal medium; subpopulation (auxotrophy): LUM
# How it was run: as §1
# [15] = system: Saccharomyces cerevisiae BY4741 SeMeCo community; assay: z-score of subpopulation abundance vs DMSO median, subpopulation auxotrophic for HLUM; higher = larger share of this subpopulation than in DMSO controls; conditions: 10 µM; 24 h; SM minimal medium; subpopulation (auxotrophy): HLUM
# How it was run: as §1
# [16] = system: Saccharomyces cerevisiae BY4741 SeMeCo community; assay: z-score of subpopulation abundance vs DMSO median, subpopulation auxotrophic for M; higher = larger share of this subpopulation than in DMSO controls; conditions: 10 µM; 24 h; SM minimal medium; subpopulation (auxotrophy): M
# How it was run: as §1
# [17] = system: Saccharomyces cerevisiae BY4741 SeMeCo community; assay: z-score of subpopulation abundance vs DMSO median, subpopulation auxotrophic for H; higher = larger share of this subpopulation than in DMSO controls; conditions: 10 µM; 24 h; SM minimal medium; subpopulation (auxotrophy): H
# How it was run: as §1
Structure (SMILES),mean cell size [1],z-score of prototroph abundance [2],z-score of subpopulation abundance [3],z-score of subpopulation abundance [4],z-score of subpopulation abundance [5],z-score of subpopulation abundance [6],z-score of subpopulation abundance [7],z-score of subpopulation abundance [8],z-score of subpopulation abundance [9],z-score of subpopulation abundance [10],z-score of subpopulation abundance [11],z-score of subpopulation abundance [12],z-score of subpopulation abundance [13],z-score of subpopulation abundance [14],z-score of subpopulation abundance [15],z-score of subpopulation abundance [16],z-score of subpopulation abundance [17]
CCN1CCN(C(=O)N[C@@H](C(=O)N[C@@H]2C(=O)N3[C@@H]2SC(C)(C)[C@@H]3C(=O)O)c2ccccc2)C(=O)C1=O [Piperacillin Sodium],12.6 ± 0.14,-0.12,1.08,-0.72,-0.03,0.88,1.21,-0.25,-0.96,0.54,0.68,0.59,0.48,0.86,-0.13,,
CN1CC2c3ccccc3Oc3ccc(Cl)cc3C2C1 (configuration not stated) [Asenapine maleate],12.34 ± 0.11,0.14,1.05,,,0.5,,-0.59,-0.2,0.5,0.37,,0.01,0.42,0.32,-0.45,
NC12CC3CC(CC(C3)C1)C2 [Amantadine],12 ± 0.17,0,0.99,-0.38,0.79,0.28,-0.03,-0.15,0.12,-0.09,0.22,-0.36,0.47,-0.04,-0.31,,
CCCCCCCCN=C(N)NC(N)=NCc1ccc(Cl)c(Cl)c1 [Olanexidine Hydrochloride semihydrate],9.82 ± 0.35,-19.3,,-3.91,,-0.77,13.8,5.71,12.2,11.1,5.73,,34.7,21.6,213,-3.65,
C=C1CCN([C@H](C)[C@](O)(Cn2cncn2)c2ccc(F)cc2F)CC1 [Efinaconazole],11.3 ± 0.097,-9.55,0.13,-0.68,,2.18,3.94,2.02,16.2,,3,,7.05,7.49,20.3,2.69,11.9
CC(C)N1CCN(c2ccc(OCC3COC(Cn4cncn4)(c4ccc(Cl)cc4Cl)O3)cc2)CC1 (configuration not stated) [Terconazole],12.1 ± 0.043,1.34,0.04,-0.27,,,-1.2,-0.58,-0.8,-0.76,-0.59,,-0.65,-0.86,-0.55,-1.43,-0.38
CN(C)CC(c1ccc(O)cc1)C1(O)CCCCC1 (configuration not stated) [Desvenlafaxine],12.4 ± 0.27,0.76,,0.57,,-0.57,-1.06,-0.26,-0.37,-0.75,-1.12,-0.85,-0.85,-0.64,-0.91,-0.95,-0.84
C[C@]1(COc2ccc(N3CCC(Oc4ccc(OC(F)(F)F)cc4)CC3)cc2)Cn2cc([N+](=O)[O-])nc2O1 [Delamanid],12.1 ± 0.19,-0.2,1.53,-0.77,,,0,-0.43,-0.53,0.9,0.12,,-0.19,0.42,0.08,-0.38,0.86
